The text below walks through data of PubChem BioAssay (NCI).

The panel holds about 83,000 compounds, 20% with a hit somewhere; the sample as a whole holds those more often.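 Assay: single dose, 48 h. Readout: percent growth (0 = no net growth; negative = cell death). Active: <10.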 A number with no mark means an inactive call. Activity calls are given as the source filed them.

Experiment in all cases: NCI-60 one-dose screen, 48 h (100 = growth as untreated, 0 = no growth, -100 = all killed)
Common to all, as to conditions: 10 µM

Assay [1] has as its system SR leukemia.
Assay [2] deals with RPMI-8226 leukemia.
Assay [3] concerns OVCAR-8 ovarian.
Assay [4] deals with OVCAR-5 ovarian.
The subject of assay [5] is OVCAR-4 ovarian.
For assay [6], the system named is SK-OV-3 ovarian.
For assay [7], the system named is IGROV1 ovarian.
The subject of assay [8] is OVCAR-3 ovarian.
Assay [9] has as its system HS 578T breast.
The subject of assay [10] is NCI/ADR-RES ovarian.

For the compound `O=S(=O)(O)c1ccc(Cl)cc1`, the growth in [1] is 92.5%; in assay [2] it was 102%; in [3] it was 101%; in [4] it was 103%; in assay [5], 114%; in [6], 92.6%. Further, the growth was 103% in assay [7], 103% in assay [8], 101% in assay [9] and 99% in assay [10].

Consider `CCc1ccc(-c2ccc(-n3nc(C)c4c(N)nc(Cc5ccccc5)nc43)cc2)cc1`, for which the growth in assay [1] was 21.2%; in assay [2], 86%; in assay [3] it was 32.3%; in assay [4], 73.5%; in assay [5], 63.9%; in assay [6] it was 62.8%. The growth is 68% in assay [7], 80% in assay [8], 57.6% in assay [9] and 38.4% in assay [10].

On to `NS(=O)(=O)Oc1ccc(NC(=O)C2CCCCCC2)cc1`, for which the growth in [1] is 98.5%; in assay [2] it was 102%; in assay [3], 98.8%; in assay [4], 98.4%; in [5], 107%; in assay [6] it was 99%. Moreover, the growth in assay [7] is 103%; in assay [8], 102%; in [9] it was 108%; in assay [10], 103%.

For `CC(C)C[C@H](NC(=O)Cn1cccc(CNC(=O)c2ccccc2)c1=O)B(O)O`, the growth in [1] is 16.4%; in assay [2] it was 0.606% (active); in assay [3] it was 54.4%; in assay [4] it was 38.8%; in assay [5], 36.7%; in assay [6], 58.5%. The growth in assay [7] is 51.5%; in assay [8], -43.2% (active); in assay [9], 16.6%; in [10], 103%.

In the case of `CN(C)c1ccc(/C=N/NC(=O)c2ccccc2Nc2cccc(C(F)(F)F)c2)cc1`, the growth in assay [1] was 85%; in assay [2], 76.8%; in [3] it was 99.6%; in assay [4], 88.4%; in assay [5], 76.1%; in [6] it was 100%. Also, the growth in assay [7] was 69.1%; in assay [8] it was 87.7%; in [9], 83.5%; in assay [10], 93%.

`C=CCN(CC=C)C(=O)[C@H](CC)[C@@H]1CC[C@@H](C)[C@@H]([C@H](C)[C@@H](O)[C@@H](C)C(=O)[C@H](CC)C2O[C@]3(C=CC(=O)[C@]4(CC[C@@](C)([C@H]5CC[C@](O)(CC)[C@H](C)O5)O4)O3)[C@H](C)C[C@@H]2C)O1` (stereo not given in full): the growth was 49.1% in assay [1]; -23% (active) in assay [2]; 32.4% in [3]; 32.8% in [4]; 42.7% in assay [5]; 41% in assay [6]. Further, the growth in assay [7] was 43.5%; in assay [8], 29.8%; in assay [9], 33.9%; in assay [10], 16.8%.

On to `CCc1c2c(nc3ccc(OC(=O)N4CCC(N5CCCCC5)CC4)cc13)-c1cc3c(c(=O)n1C2)COC(=O)[C@]3(O)CC`, for which the growth was 1.34% (active) in [1]; 60.8% in assay [2]; 28.1% in assay [3]; 70.4% in [4]; 62.4% in assay [5]; 25.9% in assay [6]. Besides, the growth in assay [7] is 49.9%; in assay [8] it was 33%; in [9], 102%; in assay [10] it was 24.5%.

With `COc1cc2c(Nc3ccc(-c4ccc(N)cc4)cc3)ncnc2c(OC)c1OC`, the growth in assay [1] is 31.8%; in assay [2] it was 39.5%; in assay [3], 41.2%; in assay [4], 40.1%; in assay [5], 51.4%; in assay [6] it was 36.1%. Also, the growth in assay [7] was 22.5%; in [8], 41.4%; in assay [9], 70.6%; in assay [10], 48.9%.

As for `COc1ccc2c(c1)C(=O)/C(=C/c1ncc([N+](=O)[O-])n1C)O2`, the growth was 9.33% (active) in assay [1]; 105% in assay [2]; -18.2% (active) in [3]; 1.74% (active) in [4]; -6.9% (active) in assay [5]; -21.7% (active) in [6]. In addition, the growth in [7] was -30.4% (active); in assay [8], -18% (active); in assay [9], -9.93% (active); in assay [10], -0.383% (active).

`COc1cc2cc(Oc3ccc(NC(=O)c4cccc(C(F)(F)F)c4)cc3)c(C)nc2cc1OC`: the growth in assay [1] is 28%; in assay [2] it was 17.5%; in assay [3] it was 42.5%; in assay [4], 70.2%; in assay [5], 43.2%; in [6], 23.4%. Further, the growth in assay [7] is 36.1%; in assay [8], 15%; in assay [9], 41.2%; in assay [10], 26%.

As for `CCCCCCCCCCOC(c1ccccc1)c1ccccc1`, the growth was 93.7% in assay [1]; 96% in [2]; 103% in [3]; 88.7% in assay [4]; 99.8% in assay [5]; 96.6% in assay [6]. Further, the growth was 73.7% in assay [7], 99.5% in assay [8], 99.7% in [9] and 86.1% in [10].

`Cc1c(Cl)cccc1NC(=O)CN1CCOCC1`: the growth in assay [1] was 86.1%; in assay [2], 101%; in assay [3], 106%; in assay [4], 111%; in assay [5], 93.9%; in [6], 97.1%. In addition, the growth is 110% in assay [7], 107% in assay [8], 92.3% in [9] and 100% in assay [10].

`COc1ccc2nc(-c3ccc(Cl)cc3)cc(-c3nnc(SC/C(=N\O)c4ccccc4)n3-c3ccccc3)c2c1`: the growth was 67.1% in [1]; 59.7% in assay [2]; 82.3% in assay [3]; 88.6% in assay [4]; 84.5% in [5]; 99.9% in assay [6]. Besides, the growth was 105% in assay [7], 86.4% in assay [8], 92.8% in [9] and 88.2% in assay [10].

On to `CCN(CC)CCOc1ccc2c(c1O)C(=O)c1ccccc1C2=O`, for which the growth in assay [1] is 63.5%; in assay [2], 90.3%; in assay [3], 62.4%; in assay [4], 104%; in assay [5] it was 85.5%; in [6], 77.6%. Also, the growth in assay [7] is 97.3%; in assay [8] it was 94.7%; in [9], 84.6%; in assay [10] it was 72%.

`COc1ccc(Cc2cnc(N)nc2N)cc1OC`: the growth in assay [1] is 98.9%; in [2], 102%; in assay [3], 96.2%; in assay [4] it was 100%; in [5], 106%; in [6], 96%. Also, the growth in [7] is 112%; in assay [8], 106%; in [9], 105%; in assay [10], 99.7%.

On to `CC(C)[N+]1(C)C2CC[C@@H]1CC(OC(=O)C(CO)c1ccccc1)C2` (stereo not given in full), for which the growth in assay [1] is 123%; in assay [2], 101%; in [3], 104%; in [4], 108%; in assay [5], 110%; in assay [6] it was 116%. For the same compound, the growth in assay [7] is 119%; in [8], 125%; in assay [9] it was 104%; in assay [10], 101%.

With `O=C1c2ccccc2C(=O)c2c1ccc(C(Br)Br)c2[N+](=O)[O-]`, the growth in assay [1] was -32% (active); in assay [2], -7.34% (active); in assay [3], 43.1%; in assay [4], 49.7%; in [5], -23.9% (active); in assay [6], 88.1%. The growth in assay [7] was -55% (active); in assay [8], -84% (active); in assay [9], 103%; in assay [10], 50.3%.

Regarding `Cc1ccc2nc(Cl)c(-c3nc4ccccc4o3)cc2c1`, the growth is 88.6% in [1]; 97.8% in assay [2]; 99.4% in assay [3]; 97.8% in [4]; 99.3% in [5]; 104% in [6]. In addition, the growth in assay [7] was 79.2%; in [8], 98.3%; in [9], 98.6%; in assay [10], 89.4%.

On to `C[C@@H](O)[C@H]1C(=O)N2C(C(=O)O)=C(SCCN=CN)C[C@H]12`, for which the growth in assay [1] is -5.48% (active); in [2] it was -3.62% (active); in [3], -10.1% (active); in assay [4], 3.52% (active); in assay [5] it was -2.15% (active); in [6], 2.23% (active). The growth in assay [7] is -5.16% (active); in assay [8], -15% (active); in [9] it was 24.3%; in assay [10] it was -13.9% (active).

`CCN(CC)CCOc1cccc2c1C(=O)c1cccc(OCCN(CC)CC)c1C2=O`: the growth is 10.3% in [1]; 11% in assay [2]; 25.7% in assay [3]; 55.5% in [4]; 45.9% in assay [5]; 33.8% in assay [6]. In addition, the growth in assay [7] is 33.9%; in assay [8] it was 47%; in assay [9] it was 78.9%; in [10], 86.5%.

With `COc1ccc(C(=O)c2cc3c(OC)c(OC)c(OC)cc3[nH]2)cc1`, the growth is -47.8% (active) in assay [1]; 31.4% in [2]; 62.8% in assay [3]; 68.4% in assay [4]; 62.7% in [5]; 86.4% in assay [6]. Moreover, the growth in [7] is 35%; in assay [8] it was 45.1%; in assay [9], 51.8%; in [10], 18.6%.

For the compound `Nc1ncc(-c2cnn(C3CCNCC3)c2)cc1-c1nc2ccccc2o1`, the growth is -74.7% (active) in [1]; -56% (active) in assay [2]; 9.55% (active) in assay [3]; 34.6% in [4]; 35.8% in assay [5]; 3.49% (active) in [6]. Further, the growth in assay [7] is -14.5% (active); in assay [8], -62.4% (active); in [9], -14.7% (active); in assay [10] it was 42.8%.

For `CC[N+](CC)=c1ccc2nc3c(cc(NCc4ccccc4)c4ccccc43)oc-2c1`, the growth in assay [1] is -9.48% (active); in [2] it was -21.1% (active); in assay [3], -27.2% (active); in assay [4], -91.4% (active); in assay [5], -93.1% (active); in assay [6], -8.74% (active). The growth in assay [7] is -94.5% (active); in [8] it was -54.9% (active); in assay [9], -20.4% (active); in [10], -7.86% (active).

`COc1cc2cc(Oc3ccc(NC(=O)c4cc(C(F)(F)F)cc(C(F)(F)F)c4)cc3)c(C)nc2cc1OC`: the growth is 52.8% in assay [1]; 17.7% in assay [2]; 48.2% in assay [3]; 67.7% in assay [4]; 52.4% in [5]; 44.5% in assay [6]. In addition, the growth in assay [7] was 43.9%; in [8] it was 15.2%; in assay [9] it was 73.1%; in [10], 46.3%.

In the case of `CCOC(=O)c1cc(C(=O)c2cc(OC)c(OC)c(OC)c2)n2ncc3ccccc3c12`, the growth was 23.1% in [1]; 81.9% in [2]; 78.5% in assay [3]; 99.3% in assay [4]; 83.8% in [5]; 83.4% in assay [6]. Further, the growth was 75.9% in assay [7], 47% in assay [8], 85.5% in assay [9] and 63.6% in assay [10].
